The record followed here is PubChem BioAssay (NCI).

Each structure is given as a SMILES string. About 79,000 compounds went through this panel and 15% of them were active in at least one assay; those are over-represented in the sample as a whole. Values without a mark were called inactive. The source made the active and inactive calls. Rule as the data show it: active = growth inhibition above about 70%; inactive = the rest. Where a SMILES comes first, the peptide text is derived from it. The star is where a group is joined. ONp = O=[N+]([O-])c1ccc(O*)cc1; Cbz = O=C(OCc1ccccc1)*; OBn = c1ccc(CO*)cc1

Assay [1] can be described thus: NCI Yeast Anticancer Drug Screen. Data for the rad50 strain (AID 155).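 Also: 0% = growth of vehicle-only cultures of the same strain.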 The note with it: S. cerevisiae rad50 strain growth inhibition; at 50.0 µM; active compounds read high. The method, boiled down: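 Yeast carrying a defined DNA repair defect were exposed to test compounds, and growth was compared with vehicle-treated controls to give percent inhibition.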
Assay [2] can be described thus: NCI Yeast Anticancer Drug Screen. Data for the mec2-1 strain (AID 157). The note with it: S. cerevisiae mec2-1 strain, at 50.0 µM, active compounds read high. The method, boiled down:
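Readout is yeast growth inhibition, normalised to vehicle-treated controls, in the mec2-1 strain exposed to compound.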

A short description of assay [3]: NCI Yeast Anticancer Drug Screen. Data for the sgs1 mgt1 strain (AID 161).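 Also: 0% = growth of cultures given vehicle only.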 Conditions: S. cerevisiae sgs1 mgt1 strain, at 50.0 µM, active compounds read high. The gist of the method:
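Yeast cells carrying a defined DNA-repair defect were exposed to test compounds. Growth inhibition was measured relative to vehicle-treated controls.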

Assay [4] can be described thus: NCI Yeast Anticancer Drug Screen. Data for the cln2 rad14 strain (AID 165).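 Also: 0% = growth equal to vehicle treated cultures.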 The note with it: S. cerevisiae cln2 rad14 strain, at 50.0 µM, active compounds read high. The gist of the method: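 Relative to vehicle controls, growth inhibition of compound-treated cln2 rad14 yeast was recorded.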
The nature of assay [5]: NCI Yeast Anticancer Drug Screen. Data for the bub3 strain (AID 167). The note with it: S. cerevisiae bub3 mutant strain, at 50.0 µM, active compounds read high. The method, boiled down:
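Compounds were applied to a genetically altered yeast strain carrying a cell-cycle control defect. Growth inhibition was scored against vehicle-treated controls.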

Assay [6] can be described thus: NCI Yeast Anticancer Drug Screen. Data for the mlh1 rad18 strain (AID 175). Conditions: S. cerevisiae mlh1 rad18 strain growth inhibition; at 50.0 µM; active compounds read high. The gist of the method:
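Test agents were incubated with a yeast strain of defined genotype (DNA damage repair defect). Inhibition of growth was derived by comparison with vehicle-exposed cultures.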

On to `O=C1Cc2ccccc2CCc2ccccc21`, for which the growth inhibition in assay [1] was 13.2%; in assay [2], -13.3%; in assay [3] it was 6.5%; in assay [4], 22.8%; in assay [5], -13.8%; in assay [6] it was 24%.

Regarding `O=C1CN(c2ccccc2)C(=O)CN1CCN1CC(=O)N(c2ccccc2)CC1=O`, the growth inhibition was -34% in assay [1]; 14.8% in assay [2]; -4.5% in assay [3]; -2.3% in assay [4]; -31.5% in assay [5]; -8.6% in assay [6].

With `CC(C)=NNC(=O)c1ccccc1CC(O)(c1ccccc1)c1ccccc1`, the growth inhibition in assay [1] was 22.1%; in assay [2], 5.25%; in assay [3], 10.2%; in assay [4], -35.6%; in assay [5] it was -24.4%; in assay [6], 15.2%.

Regarding `NC1CCC(P(=O)(O)O)CC1` (stereo not given), the growth inhibition was -0.35% in assay [1]; 3.45% in assay [2]; -4.75% in assay [3]; -9.65% in assay [4]; -6.2% in assay [5]; -5.1% in assay [6].

As to `CCn1c(=O)c2c3cc(OC(C)=O)ccc3oc2c2ccc(OC(C)=O)cc21`, the growth inhibition in assay [1] was -23.3%; in assay [2], -24.4%; in assay [3], -6.8%; in assay [4], 10.3%; in assay [5], 12.9%; in assay [6], -4.75%.

For the compound `COC1(OC)CCC(OC)(OC)C(OC)(OC)C1(OC)OC`, the growth inhibition is 4.75% in assay [1]; 8.1% in assay [2]; 11.7% in assay [3]; -4.2% in assay [4]; -16.2% in assay [5]; 2.75% in assay [6].

On to `CN1c2ccccc2Oc2ccc3ccccc3c21`, for which the growth inhibition in assay [1] was 13.8%; in assay [2], -24.6%; in assay [3], 0.95%; in assay [4] it was -4.3%; in assay [5], -8.2%; in assay [6] it was 12.8%.

Consider `CC1=COC(=O)c2ccccc2N1`, for which the growth inhibition in assay [1] was 15.3%; in assay [2], 1.65%; in assay [3] it was -7.1%; in assay [4] it was 14.6%; in assay [5], 6.05%; in assay [6], 6%.

`COc1ccc(N=C2[Se]C(=NC(=O)c3ccccc3)N(c3ccc(OC)cc3)C2=Nc2ccc(OC)cc2)cc1`: the growth inhibition in assay [1] is 13.1%; in assay [2], -25.5%; in assay [3], -22.2%; in assay [4] it was -36%; in assay [5], 1.3%; in assay [6], -7.95%.

`Cc1cc(=O)oc2cc3c(cc12)Oc1ccccc1O3`: the growth inhibition in assay [1] is -6.85%; in assay [2], -11.2%; in assay [3], -0.95%; in assay [4], 3.5%; in assay [5], 5.8%; in assay [6] it was -5%.

In the case of `O=C(CNC(=O)C(CCC(=O)OCc1ccccc1)NC(=O)OCc1ccccc1)NCC(=O)NC(CO)C(=O)NCC(=O)Oc1ccc([N+](=O)[O-])cc1` (stereo not given) (Cbz-E(OBn)GGSG-ONp; configuration not given here), the growth inhibition is 3.75% in assay [1]; 8.05% in assay [2]; 21.4% in assay [3]; -7.85% in assay [4]; 1.65% in assay [5]; 20.4% in assay [6].

As for `CN1C(=O)N(c2nc3ccccc3[nH]2)C(C)(C)C1=O`, the growth inhibition in assay [1] was 5.25%; in assay [2] it was 1.9%; in assay [3], -23.8%; in assay [4], -6.4%; in assay [5], 6.35%; in assay [6], 18.6%.

Consider `COc1ccccc1NC(=O)NC1CCCCC1`, for which the growth inhibition was -2.8% in assay [1]; -4.65% in assay [2]; -8.2% in assay [3]; -88% in assay [4]; 5.5% in assay [5]; -15.2% in assay [6].

As to `CCCCCCCCCCCCCCCC[N+](C)(C)CCN=[N+]=[N-]`, the growth inhibition in assay [1] is 99.4% (active); in assay [2] it was 99.7% (active); in assay [3], 99.7% (active); in assay [4], 99.2% (active); in assay [5] it was 99.5% (active); in assay [6], 99.5% (active).

In the case of `COc1ccc(NC(=O)CC/C(CC(=O)c2ccco2)=N/Nc2ccc([N+](=O)[O-])cc2[N+](=O)[O-])cc1`, the growth inhibition in assay [1] was 21.4%; in assay [2], -6.8%; in assay [3] it was -0.05%; in assay [4] it was 3.1%; in assay [5], 22.1%; in assay [6], 2.95%.

As to `NC(=O)C(NN=C1c2ccccc2-c2ccccc21)(c1ccccc1)c1ccccc1`, the growth inhibition in assay [1] was 41%; in assay [2], -0.2%; in assay [3] it was 28%; in assay [4] it was 42.8%; in assay [5] it was 0.05%; in assay [6], 18.7%.

In the case of `CCCCC1CCCCC1=O` (stereo not given), the growth inhibition was 16.4% in assay [1]; -15.2% in assay [2]; 3.1% in assay [3]; 12.5% in assay [4]; -0.45% in assay [5]; 5.1% in assay [6].

For `Cc1cccc(NC(=O)Oc2cc(C)c(Cl)cc2C(C)C)c1`, the growth inhibition in assay [1] was 93% (active); in assay [2], 98.9% (active); in assay [3], 96.8% (active); in assay [4] it was 93.3% (active); in assay [5] it was 98.5% (active); in assay [6] it was 98% (active).

Take `Cn1c(=O)cc2[nH]c3ccccc3n2c1=O`: the growth inhibition in assay [1] was 9.5%; in assay [2], 22.4%; in assay [3], -10%; in assay [4], -5.7%; in assay [5], 4.6%; in assay [6] it was -19.7%.

In the case of `O=c1[nH]nc(-c2ccccc2)n1/N=C/c1c(O)ccc2ccccc12`, the growth inhibition is 8.15% in assay [1]; 17.9% in assay [2]; 9.15% in assay [3]; 13.3% in assay [4]; 15.4% in assay [5]; 24.6% in assay [6].
